# In all, about 69,000 compounds went through this assay and about 8,600 (12%) showed an effect of 50% or more. This excerpt belongs to a sample that is enriched for strong results.
# Tested on: Plasmodium berghei
# Assay: Screen against P. berghei liver stage (PbLuc), transformed with Luciferase, at 10uM
# Type: functional, HepG2
# Details: tested at 10 uM
row,SMILES,INHIBITION
1,CCS(=O)(=O)N1CCc2cc(C(=O)NC)c(NCC(C)C)nc2CC1,-9.02%
2,CCC(C)Oc1ccc(CNCCNC(C)=O)cc1OC (configuration not stated),40.7%
3,COCCN1CCC2(CC1)CC(NC(=O)CN(C)C)c1ccccc1O2 (configuration not stated),54.3%
4,O=C(NC1CC1)[C@@H]1CCO[C@@H]2CCN(C3CCCC3)C[C@H]21,3.25%
5,COc1ccc(F)c(-c2ccnc(N)c2)c1,1.95%
6,COc1cccc2cc(CNC(=O)N3CCCC(O)C3)oc12 (configuration not stated),42.7%
7,CC(C(=O)N1CCCCC1)N1CCN(c2ncc(Cl)cn2)CC1 (configuration not stated),-15%
8,CN(Cc1nc(N2CCCC2)ncc1-c1ccncc1)C(=O)C(C)(C)C,21.6%
9,Cc1nn(C)c(C)c1NC(=O)c1cccc(CN2CCS(=O)(=O)CC2)c1,44.4%
10,CCc1ccsc1C(=O)N1CCCN(Cc2cnn(CC)c2)CC1,58.5%
11,O=C(CC1CC1)N1CC[C@@H]2[C@H](CC1)N(Cc1cccnc1)CCS2(=O)=O,-35%
12,Cn1cc(CN2CC[C@H]3O[C@H](C(=O)NCc4ccco4)CC[C@H]32)cn1,-20.6%
13,CCCC(=O)N(Cc1ccncc1)C(C)CC (configuration not stated),49%
14,COCCN1CCC(CN(CC2CCCO2)C(=O)Cn2cccn2)CC1 (configuration not stated),15.4%
15,O=C1CC2(CCN(C(=O)C3CCCCC3)C2)Nc2ccccc2N1 (configuration not stated),28.4%
16,COc1ccccc1OCc1cc(C(=O)NC[C@@H]2CCCN2)n[nH]1,82.9%
17,Brc1cccc(-c2noc(CN3CCOCC3)n2)c1,43.3%
18,CCn1ncc(CN2CCc3nc(-c4cccnc4)nc(O)c3C2)c1C,29.2%
19,O=C(C1CCC1)N1C[C@H]2CC[C@@H](C1)N(S(=O)(=O)c1cccnc1)C2,-70.7%
20,COCc1ccccc1C(=O)N(C)Cc1ncc(C)c(OC)c1C,50.1%
21,CCc1nc(C2CCCN(C(=O)NC3CC3)C2)no1 (configuration not stated),-81.1%
22,Cc1ccc(NC2CCCN(CCc3ccccc3)C2)nn1 (configuration not stated),-28%
23,Cc1ncsc1CNC(=O)N(CCCO)C1CCc2ccccc21 (configuration not stated),-7.35%
24,CC(Cn1cccn1)NC(=O)Nc1ccccn1 (configuration not stated),-4.16%

row,SMILES,INHIBITION
1,CCOc1ccc(CN2CCN(C(=O)c3cc(C4CC4)[nH]n3)CC2)cc1,48.1%
2,COCc1n[nH]/c(=N\C(=O)c2c3c(nc4onc(C)c24)CCC3)s1,10.7%
3,CC(C)C[C@@H](N)C(=O)N(C)Cc1csc(C(C)C)n1,-40.5%
4,CCC1CN(C(=O)NCCOc2ccc3c(c2)OCO3)CCO1 (configuration not stated),30.2%
5,Cc1ccc([C@@]2(O)CC[C@@H]3CN(S(=O)(=O)C(C)C)C[C@@H]32)cc1,3.91%
6,Cc1ncsc1CN1C[C@@H]2COC[C@]2(C(=O)NC2CC(F)(F)C2)C1,32.1%
7,O=C([C@@H]1COC[C@H]2CN(C3CCOCC3)C[C@H]21)N1CCOCC1,-5.69%
8,Cc1ccc(C(=O)NS(=O)(=O)c2ccccc2C)c(=O)[nH]1,24.6%
9,COc1cc(NC(=O)c2ccc(C)cc2C)c(C(=O)N(C)C)cc1OC,-7.36%
10,Cc1cccc(N2CC3(CCN(S(=O)(=O)C4CC4)C3)C2)n1,34.6%
11,O=C(c1cnccn1)N1CCCC(Cc2ccccn2)C1 (configuration not stated),31.8%
12,Cc1c(Cl)c(C(F)(F)F)nn1C(C)C(=O)NC1CCN(C)CC1 (configuration not stated),26.8%
13,O=C(COC1CCCC1)Nc1ncn(CC(=O)N2CCCCCC2)n1,8.75%
14,CCC(NC(=O)NCc1cccc(N(C)C)n1)c1cccs1 (configuration not stated),-6.46%
15,COc1cccc(CNC(Cc2cccs2)c2nc(C)c(C)s2)c1OC (configuration not stated),42.4%
16,Cn1cc(C2COC3(CCN(C(=O)c4ccccn4)CC3)C2)cn1 (configuration not stated),42.7%
17,CCOc1nn(CC)cc1-c1nnc(SCc2cccnc2)n1CC,9%
18,Cc1noc(CN2CCCC2c2noc(C3CC3)n2)n1 (configuration not stated),38.5%
19,COCc1ccc(C(=O)N2CCOCC2c2ccc(C)o2)cc1 (configuration not stated),1.2%
20,COc1ccc(-c2n[nH]c(C)c2CC(=O)N2CCOCC2)cc1,51.3%
21,CS(=O)(=O)N1CC[C@H]2OCC[C@@]2(C(=O)NCCc2ccccn2)C1,38.5%
22,O=C(NC1CCCc2c1[nH]c1ccc(F)cc21)c1n[nH]c2c1CCC2 (configuration not stated),61.2%
23,CNC(=O)[C@@H]1[C@H]2CN(Cc3ccccn3)CCN2C[C@H]1c1ccccc1,8.61%
24,Cc1noc(CS(=O)(=O)CC(=O)NC(C)c2ccccc2)n1 (configuration not stated),31.2%

row,SMILES,INHIBITION
1,Cn1cc(CN2C[C@@H]3COC[C@@H](C(=O)N4CCCCO4)[C@@H]3C2)cn1,39.8%
2,Cc1nc(-c2ccncc2)ncc1C(C)NC(=O)C1=NN(C)C(=O)CC1 (configuration not stated),-9.29%
3,CN(C)S(=O)(=O)N1CC[C@]2(C[C@@H](OCC3CC3)CO2)C1,57.1%
4,CC(C)NC(=O)N1CC(=O)c2sc(Nc3ccc(C#N)cc3)nc2C1,61.9%
5,O=C(NCc1ccco1)[C@H]1COC[C@H]2CN(Cc3ccccn3)C[C@H]21,15.9%
6,Cc1cccc(CNCC2COC3(CCCCC3)O2)c1C (configuration not stated),-3.77%
7,COCCN1CCC2(COCc3c(C)nc(N4CCOCC4)nc32)C1 (configuration not stated),-24.8%
8,Cc1noc(C)c1CN1CCC2(CC1)C(c1cnn(C)c1)CC(=O)N2C (configuration not stated),41.2%
9,COCCN1C(=O)CCC12CCN(C(=O)CC1CC1)CC2,21.6%
10,Cc1ccc(-c2nnc(C(C)NCCn3cc(C)cn3)o2)cc1 (configuration not stated),-3.87%
11,CC(C)CN1CCS(=O)(=O)[C@@H]2CCN(S(=O)(=O)N(C)C)CC[C@@H]21,20.1%
12,Cc1cccc(N2CCC(N3CCCC4(CNC(=O)O4)C3)CC2)c1C (configuration not stated),63.4%
13,CCc1nc(CN2CCOC(CNc3cccnn3)C2)cs1 (configuration not stated),41.5%
14,Cc1n[nH]c(C)c1CCC(=O)NCC1COc2ccccc2C1 (configuration not stated),52.6%
15,CC(C)c1nc(CNC(=O)c2ccc(C(C)N3CCCCC3)o2)cs1 (configuration not stated),42.2%
16,CCn1cc(CN2CCCN(C(=O)C3(C)CCOCC3)CC2)cn1,55.4%
17,c1ccc(COC2CCN(c3cncc(-n4cccn4)n3)CC2)cc1,53.5%
18,O=C(c1ccccc1)N1CCC[C@]2(C[C@@H](OCc3ccccn3)CO2)C1,49.7%
19,CCc1ncc(C(=O)c2ccc(OC)cc2)n1C,54.2%
20,CC(C)NC(=O)[C@H]1C[C@H]2CN(C(=O)NC(C)C)C[C@@H]1O2,24%
21,Cc1cc(CN2CCCC2c2noc(C3CC3)n2)c2ccccc2n1 (configuration not stated),64.5%
22,CNC(=O)c1cccnc1N1CCC(OCc2ccccc2)CC1,6.11%
23,CN(C)[C@@H]1CCN(C(=O)c2ccsc2)[C@H]1Cc1cnn(C)c1,48.3%
24,CCCc1nnc(N[C@H](C)c2ccc(OC)cc2)o1,52.8%

# From ChEMBL document CHEMBL4513216, “Probing the Open Global Health Chemical Diversity Library for Multistage-Active Starting Points for Next-Generation Antimalarials” (ACS Infect Dis, 2020)
